Measurements as given in PubChem BioAssay AID1159580 (chemical genetic matrix, 2015).
Values joined by “and” are separate entries in the source; they are usually repeats but may differ in a detail not shown here. Identical values can stand only once. About 2,000 (36%) of roughly 5,500 compounds were called active. Roughly 18% stayed inconclusive and do not appear here. Cut-off read from the data, not from the text of the source: active = normalized growth mostly below about 0.91 (no sharp cut-off); inconclusive = no clear call, values can overlap the other calls; inactive = mostly above about 0.92. Some of the results follow.

Assay: chemical genetic growth profiling, strain panel (AID 1159580);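 note: tested at 20 µM; growth read once vehicle control cultures reached saturation at 30 °C; 1 = growth at the plate median or of vehicle wells; lower values mean less growth of the strain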
Conditions: S. cerevisiae deletion strains, growth OD

Measured: normalized growth

CC(=O)Oc1cccc(O)c1
inactive: locus YAL021C, strain ccr4, active compounds read low 1 | locus YAL026C, strain drs2, active compounds read low 1.04 | locus YAL030W, strain snc1, active compounds read low 1.01 | locus YBL061C, strain skt5, active compounds read low 1.02 | locus YBR009C, strain hhf1, active compounds read low 1.01 | locus YBR021W, strain FUR4, active compounds read low 0.973 | locus YBR023C, strain chs3, active compounds read low 1.03 | locus YBR171W, strain sec66, active compounds read low 1.03 | locus YBR229C, strain ROT2, active compounds read low 1 | locus YBR231C, strain swc5, active compounds read low 1.03 | locus YBR279W, strain paf1, active compounds read low 1.02 | locus YCL011C, strain gbp2, active compounds read low 1.02 | locus YCL016C, strain dcc1, active compounds read low 1.01 | locus YCL029C, strain bik1, active compounds read low 1.01 | locus YCL069W, strain vba3, active compounds read low 1.03 | locus YCR088W, strain abp1, active compounds read low 1.02 | locus YDL005C, strain med2, active compounds read low 1.03 | locus YDL035C, strain GPR1, active compounds read low 1.01 | locus YDL040C, strain nat1, active compounds read low 1.02 | locus YDL074C, strain BRE1, active compounds read low 0.996 | locus YDL101C, strain DUN1, active compounds read low 1.01 | locus YDL134C, strain PPH21, active compounds read low 1.01 | locus YDL185W, strain tfp1, active compounds read low 1.03 | locus YDL192W, strain arf1, active compounds read low 1.02 | locus YDR001C, strain nth1, active compounds read low 1.02 | locus YDR069C, strain doa4, active compounds read low 1.03 | locus YDR101C, strain arx1, active compounds read low 0.996 | locus YDR137W, strain rgp1, active compounds read low 1.05 | locus YDR159W, strain sac3, active compounds read low 1.05 | locus YDR162C, strain NBP2, active compounds read low 1.02 | locus YDR195W, strain ref2 1.03 | locus YDR297W, strain sur2, active compounds read low 1.04 | locus YDR318W, strain mcm21, active compounds read low 1.01 | locus YDR334W, strain swr1, active compounds read low 1.01 | locus YDR335W, strain msn5, active compounds read low 1.01 | locus YDR388W, active compounds read low 1.02 | locus YDR392W, strain spt3, active compounds read low 1.01 | locus YDR502C, strain sam2, active compounds read low 1.03 | locus YEL003W, strain gim4, active compounds read low 1.02 | locus YEL037C, strain rad23, active compounds read low 1.02 | locus YEL061C, strain CIN8 (second series), active compounds read low 1.02 | locus YEL061C, strain CIN8, active compounds read low 1.01 | locus YER015W, strain faa2, active compounds read low 1.02 | locus YER110C, active compounds read low 1.03 | locus YER111C, strain swi4, active compounds read low 1.02 | locus YER155C, strain BEM2 (second series), active compounds read low 1.02 | locus YER155C, strain BEM2, active compounds read low 0.996 | locus YER167W, strain BCK2, active compounds read low 1 | locus YFR010W, strain ubp6, active compounds read low 1.04 | locus YGL078C, strain dbp3, active compounds read low 1.02 | locus YGL086W, strain mad1, active compounds read low 0.999 | locus YGL167C, strain pmr1, active compounds read low 1.02 | locus YGL173C, strain kem1, active compounds read low 1.04 | locus YGL227W, strain vid30, active compounds read low 1.02 | locus YGL240W, strain doc1, active compounds read low 1.02 | locus YGL248W, strain PDE1, active compounds read low 1.01 | locus YGL253W, strain hxk2, active compounds read low 1.02 | locus YGR078C, strain PAC10, active compounds read low 1 | locus YGR135W, strain pre9, active compounds read low 1.03 | locus YGR229C, strain SMI1, active compounds read low 1 | locus YGR252W, strain gcn5, active compounds read low 1.06 | locus YHR013C, strain ard1, active compounds read low 1.02 | locus YHR027C, strain rpn1, active compounds read low 1.02 | locus YHR030C, strain SLT2, active compounds read low 1.01 and 0.949 | locus YHR079C, strain IRE1 (second series), active compounds read low 1.01 | locus YHR079C, strain IRE1, active compounds read low 0.967 | locus YHR094C, strain hxt1, active compounds read low 1.01 | locus YHR129C, strain ARP1, active compounds read low 1.01 | locus YHR142W, strain chs7, active compounds read low 1.03 | locus YHR200W, strain rpn10, active compounds read low 1.02 | locus YIL066C, strain RNR3, active compounds read low 1 | locus YIL073C, strain SPO22, active compounds read low 1.04 | locus YIL125W, strain kgd1, active compounds read low 1.01 | locus YIR030C, strain dcg1, active compounds read low 1.01 | locus YJL092W, strain hpr5, active compounds read low 1.02 | locus YJL095W, strain BCK1 (second series), active compounds read low 1.02 | locus YJL095W, strain BCK1, active compounds read low 1.01 and 0.974 | locus YJL115W, strain asf1, active compounds read low 1.01 | locus YJL129C, strain trk1, active compounds read low 1.04 | locus YJL134W, strain LCB3, active compounds read low 1.01 | locus YJL154C, strain vps35, active compounds read low 1.02 | locus YJL164C, strain tpk1, active compounds read low 1.01 | locus YJL166W, strain qcr8, active compounds read low 1.03 | locus YJL168C, strain set2, active compounds read low 1.02 | locus YJL187C, strain SWE1 (second series), active compounds read low 1.01 | locus YJL187C, strain SWE1, active compounds read low 1.02 | locus YJR043C, strain POL32, active compounds read low 0.999 | locus YJR066W, strain TOR1, active compounds read low 0.96
